The list is not random: actives were taken first. Their share in the collection is about 1.7%.
LYPLA2 counter – LYPLA2 inhibitors, primary screen, counter-screen for PME1 inhibitor project, biochemical, fluorescence polarization, FP-Rh probe ABPP. Acyl-protein thioesterase 2 (Homo sapiens), O95372. recombinant LYPLA2. 0.38% of 320,000 active. inhibition, % at 5.9 µM;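 active = inhibition above the screen-wide mean plus 3 SD, limit set per campaign, cut at about 26% in these data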
Rin1-Abl PPI inh – inhibitors of Rin1-Abl protein binding, primary screen, biochemical, TR-FRET; AID 588664, 2011; inhibition, % at 7.35 µM; 0.4% of 360,000 active; in the data active = inhibition above about 5%, passing the limit was not always enough
Target sequence (P00519 whole entry, looked up): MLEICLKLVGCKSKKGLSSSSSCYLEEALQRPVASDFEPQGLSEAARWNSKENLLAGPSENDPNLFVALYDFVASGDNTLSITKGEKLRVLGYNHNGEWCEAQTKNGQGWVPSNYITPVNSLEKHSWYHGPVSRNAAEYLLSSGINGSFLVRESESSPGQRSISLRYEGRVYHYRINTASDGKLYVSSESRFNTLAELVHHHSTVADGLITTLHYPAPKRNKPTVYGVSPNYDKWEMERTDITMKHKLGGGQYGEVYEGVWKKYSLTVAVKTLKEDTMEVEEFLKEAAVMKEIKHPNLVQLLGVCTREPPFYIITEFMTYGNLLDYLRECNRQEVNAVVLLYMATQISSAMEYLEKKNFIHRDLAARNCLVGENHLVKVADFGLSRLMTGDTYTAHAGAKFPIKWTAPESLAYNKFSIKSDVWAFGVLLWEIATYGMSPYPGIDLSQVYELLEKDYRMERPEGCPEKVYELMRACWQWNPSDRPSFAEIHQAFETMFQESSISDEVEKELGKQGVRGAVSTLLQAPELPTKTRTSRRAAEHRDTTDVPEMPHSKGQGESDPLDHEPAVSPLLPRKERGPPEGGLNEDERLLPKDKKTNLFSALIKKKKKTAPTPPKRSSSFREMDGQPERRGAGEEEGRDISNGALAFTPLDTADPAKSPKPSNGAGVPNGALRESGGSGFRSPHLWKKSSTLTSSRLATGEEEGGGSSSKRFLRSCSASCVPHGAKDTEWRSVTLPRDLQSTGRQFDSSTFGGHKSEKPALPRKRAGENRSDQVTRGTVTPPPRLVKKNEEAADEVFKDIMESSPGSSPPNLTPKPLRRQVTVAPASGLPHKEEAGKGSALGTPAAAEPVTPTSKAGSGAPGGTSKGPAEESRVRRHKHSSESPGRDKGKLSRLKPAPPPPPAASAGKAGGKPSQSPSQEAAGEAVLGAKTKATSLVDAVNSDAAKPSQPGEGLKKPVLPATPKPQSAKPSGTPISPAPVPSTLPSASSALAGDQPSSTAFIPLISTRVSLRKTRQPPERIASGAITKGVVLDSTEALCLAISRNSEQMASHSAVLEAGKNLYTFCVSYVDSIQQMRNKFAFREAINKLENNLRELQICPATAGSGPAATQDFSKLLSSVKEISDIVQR
Target sequence (Q13671 whole entry, looked up): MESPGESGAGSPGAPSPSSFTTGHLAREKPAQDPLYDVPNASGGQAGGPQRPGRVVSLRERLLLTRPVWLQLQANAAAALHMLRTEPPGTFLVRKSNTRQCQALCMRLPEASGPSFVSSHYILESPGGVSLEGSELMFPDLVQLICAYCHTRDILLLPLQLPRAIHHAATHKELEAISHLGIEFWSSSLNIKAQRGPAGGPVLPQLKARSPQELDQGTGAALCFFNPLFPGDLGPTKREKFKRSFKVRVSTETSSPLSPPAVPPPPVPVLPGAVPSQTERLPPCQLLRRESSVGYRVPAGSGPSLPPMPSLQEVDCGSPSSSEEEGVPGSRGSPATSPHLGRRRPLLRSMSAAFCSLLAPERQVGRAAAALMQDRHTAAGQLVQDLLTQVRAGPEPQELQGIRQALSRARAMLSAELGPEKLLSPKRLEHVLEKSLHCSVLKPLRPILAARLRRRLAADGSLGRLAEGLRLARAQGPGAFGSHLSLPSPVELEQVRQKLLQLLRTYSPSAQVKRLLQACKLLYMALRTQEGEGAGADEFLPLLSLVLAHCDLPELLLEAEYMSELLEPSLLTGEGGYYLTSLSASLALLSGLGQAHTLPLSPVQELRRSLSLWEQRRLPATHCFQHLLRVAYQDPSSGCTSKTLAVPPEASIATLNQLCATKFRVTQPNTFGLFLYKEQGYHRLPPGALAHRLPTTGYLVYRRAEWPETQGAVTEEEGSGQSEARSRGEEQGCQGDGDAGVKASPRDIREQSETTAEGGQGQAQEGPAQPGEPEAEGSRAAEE
Hck Nef HTS – inhibitors of Nef-activated human Hck kinase, primary screen, biochemical, Z-Lyte FRET, 384-well, Hck-YEEI; 0.68% of 220,000 active; Recombinant Hck-YEEI plus Nef, Z-Lyte FRET kinase assay; inhibition, % at 20 µM; Tyrosine-protein kinase HCK (Homo sapiens), P08631;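 active = Hck-Nef kinase inhibition above about 50%, limit read from the data; inactive = inhibition below that limit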
LYPLA1 inh – LYPLA1 inhibitors, primary screen, counter-screen for PME1 inhibitor project, biochemical, fluorescence polarization, FP-Rh probe ABPP | recombinant LYPLA1 | inhibition, % at 5.9 µM | 0.16% of 320,000 active;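 active = inhibition above the mean of all tested compounds plus 3 SD, set per campaign, cut at about 14% in these data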;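 also: inhibitors block serine hydrolase probe labeling of LYPLA1 so polarization falls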
PREPL inh – PREPL enzyme inhibitors, primary screen, biochemical, fluorescence polarization. 0.68% of 320,000 active. inhibition, % at 5.96 µM. recombinant PREPL, fluorescence polarization activity-based probe. AID 2751, 2010; in the data active = inhibition above about 43%
p97 inhibitor – inhibitors of human p97 ATPase, primary screen, biochemical | Transitional endoplasmic reticulum ATPase (Homo sapiens), P55072 | recombinant p97 ATPase, Kinase-Glo ATP luminescence, 3 h | inhibition, % at 8 µM | 0.42% of 220,000 active; in the data active = inhibition above about 15%
Rin1 Abl conf – Rin1-Abl binding inhibitor retest, confirmation, biochemical, TR-FRET | shares compounds with Rin1-Abl PPI inh | purified proteins | AID 602124, 2011 | 49% of 1,300 active | inhibition, % at 7.35 µM
GFP quench – GFP fluorescence inhibitors and quenchers, artefact control for Rin1-Abl interaction inhibitor project, biochemical. shares compounds with Rin1-Abl PPI inh. inhibitors/quenchers counterscreen. inhibition, % at 6.75 µM. 8.5% of 1,300 active. AID 602125, 2011;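 also: ABL1-eGFP fusion protein alone without its partner RIN1-SBP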
GFP quench DR – GFP fluorescence inhibitors and quenchers, dose response, artefact control for Rin1-Abl interaction inhibitor project, biochemical | shares compounds with Rin1-Abl PPI inh | GFP fluorescence interference/quenching counterscreen | IC50, µM | 230 tested, under 10 active | AID 602182, 2012; call rule not given here;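 also: ABL1-eGFP fusion protein alone without its RIN1 binding partner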
Numbers stand for hits; i = inactive; nt = no result given. Rule as the data show it, unless noted: active = inhibition above about 6.5%; inactive = the rest.

SMILES	LYPLA2 counter	Rin1-Abl PPI inh	Hck Nef HTS	LYPLA1 inh	PREPL inh	p97 inhibitor	Rin1 Abl conf	GFP quench	others
CCNC(=O)C1CCCN(C(=O)c2ccc(-c3ccccc3)cc2)CC1 (stereo not given)	nt	i	nt	nt	nt	nt	nt	nt
COCCn1c(C)cc(C(=O)CSc2nnc(-c3cccnc3)n2-c2ccccc2F)c1C	i	10	i	i	i	i	i	i
Cn1nc(C(=O)Nc2cccc(S(=O)(=O)N3CCCCC3)c2)c2ccccc2c1=O	nt	i	nt	nt	nt	nt	nt	nt
CCOC(=O)C1(Cc2ccccc2)CCN(Cc2cn[nH]c2-c2ccccc2)CC1	i	9.5	i	i	i	i	i	i
Cc1ccc(-n2c(SCC(=O)N3Cc4ccccc4CC3C(=O)O)nnc2-c2cccnc2)c(C)c1 (stereo not given)	i	7.0	i	i	i	i	18.1	i	GFP quench DR=i
CCOC(=O)CCCCC(=O)c1[nH]c(=O)[nH]c1CSc1nc(C)cc(=O)[nH]1	i	82	i	i	i	i	86	i	GFP quench DR=i
CCn1cc(C(=O)NCCCOC(C)C)c(=O)c2cc(S(=O)(=O)N3CCC(C)CC3)ccc21	i	13.1	nt	i	i	nt	i	i
CCOC(=O)N1CCN(C(=O)/C=C/c2ccc(OC)cc2)CC1	i	i	nt	i	i	nt	nt	nt
O=C(N/N=C1\CCCc2ccccc21)c1ccccc1Cl	i	i	i	i	i	i	nt	nt
COc1cccc(N/N=C/c2cccc(Br)c2O)c1	i	i	i	i	i	i	nt	nt
CCCCOC(=O)C1=C(C)NC2(O)c3ccccc3C(=O)C12O (stereo not given)	i	7.8	i	i	i	i	i	i
Cc1cccc(N/N=C/c2ccc(O)c(O)c2O)c1	i	25.5	i	i	i	i	22.9	12.6
Cc1ccc(NC(=O)Cn2c(=O)c(C)nc3ccccc32)cc1	i	i	i	i	i	i	nt	nt
O=C(NC(=S)Nc1ccccc1N1CCN(C(=O)c2ccccc2)CC1)c1cccs1	i	i	i	i	i	i	nt	nt
O=C1Nc2ccccc2N=C(c2ccccc2)c2ccccc21	i	5.9	i	i	i	i	i	i
CCOC(=O)c1ccc2c(c1)C1C=CCC1C(C(=O)OCC)N2 (stereo not given)	i	i	nt	i	i	nt	nt	nt
O=C(O)c1ccccc1SCC(=O)N1CCCCC1	i	i	i	i	i	i	nt	nt
CCN(CC)C1=CC2=CC(=C(C#N)C#N)CCC2CC1 (stereo not given)	i	i	i	i	i	i	nt	nt
COc1cc(/C=C2\CC/C(=C\c3cc(OC)c(O)c(OC)c3)C2=O)cc(OC)c1O	i	30.2	i	i	i	19.4	34.4	23.8
COc1ccc(COC(=O)C2=C(C)NC(=O)NC2c2cccc(OC)c2OC)cc1 (stereo not given)	i	7.2	nt	i	i	nt	i	i
COc1ccc(C(=O)N2CCN(c3cccc(Cl)c3)CC2)cc1	i	i	i	i	i	i	nt	nt
CCN(CC)S(=O)(=O)N1CCN(S(=O)(=O)N2CCOCC2)CC1	i	i	i	i	i	i	nt	nt
CCCCc1nnc(NC(=O)c2ccc(OCc3c(C)noc3C)cc2)s1	nt	16.6	nt	nt	nt	nt	28.4	i	GFP quench DR=i
COc1ccccc1C(=O)Nc1ccc(C(=O)N2CCCCC2)cc1	i	14	nt	i	i	nt	13	i
COc1ccc(C)cc1N=Nc1ccc(O)c2ncccc12	nt	9.0	i	nt	nt	i	10.5	7.0

Source: PubChem BioAssay (several laboratories)
